Assay outcomes as filed in PubChem.
Sampled rows, rich in hits. Any-hit rate of the full collection: about 3.5%.
mHTT CaM bind = disrupts binding of mutant huntingtin to calmodulin. 190,000 tested, 3.6% active. inhibition, % at 15 µM. AlphaScreen His-mHTT/GST-CaM binding, luminescence. P42858
Pf apPOL inh = Pf-apPOL DNA polymerase inhibition; Recombinant Pf-apPOL, molecular beacon fluorescence, 1.5 h; inhibition, % at 10 µM; 210,000 tested, 0.25% active; AID 1794808
Of the large screens only hits and unclear results are named; the others gave an inactive call. Cut-off read from the data, not from the text of the source: active = inhibition above about 50%; inactive = the rest.

C=CCSc1nnc2c(n1)OC(/C=C/c1ccco1)Nc1ccccc1-2 (stereo not given)	none
O=C1C(=C2CCCC2)CCC1=C1CCCC1	none (no result: Pf apPOL inh)
O=C(c1ccccc1)N1CCCC(c2ccnc(Nc3cccc(F)c3)n2)C1 (stereo not given)	mHTT CaM bind 72
O=C1NC(=O)/C(=C/c2cc(Cl)cc(Cl)c2O)S1	mHTT CaM bind 86
CCn1c(C(=O)NCc2ccccc2F)cc2sc(C)cc21	none
COc1cccc(NC(=O)N2CCc3cn(C)c4cccc(c34)C2)c1	none
CCCCN1COc2ccc3c4c(oc3c2C1)C(=O)c1ccccc1C4=O	mHTT CaM bind 70
Cc1nc(-c2cccnc2)nc2c1CCC(=O)N2Cc1ccncc1	none
Cc1[nH]c2ccccc2c1C(Nc1ccccc1F)c1ccccn1 (stereo not given)	none
O=c1[nH]c2ccc(Cl)cc2c(-c2ccccc2)c1[N+](=O)[O-]	none
Cc1cc(-c2nnc(NC(=O)C3CCCN(S(=O)(=O)c4cccs4)C3)o2)nn1C (stereo not given)	mHTT CaM bind 51
COc1ccc(-c2ccc(CN3C(C(C)C)C(=O)N(Cc4cn(CC5CCCCC5)nn4)CCS3(=O)=O)cc2)cc1 (stereo not given)	none
NC(=O)c1c(NC(=O)c2ccc(F)cc2)sc2c1CCCCCC2	none
COc1ccc(N2CC(c3nnc(NC(=O)COc4ccc(F)cc4)o3)CC2=O)cc1 (stereo not given)	none
CC(=O)N(CCC1(c2ccccc2)CCOC(C)(C)C1)Cc1ccc(N(C)C)cc1 (stereo not given)	mHTT CaM bind 75
CCCn1c(C(=O)N2CCOCC2)cc2sc(Br)cc21	none
CC(CCC(=O)NN=Cc1c[nH]c2ccccc12)C1CCC2C3C(O)CC4CC(O)CCC4(C)C3CCC12C (stereo not given)	mHTT CaM bind 100
Nc1ccc([N+](=O)[O-])cc1C(=O)NNC(=O)c1ccco1	Pf apPOL inh 68 (no result: mHTT CaM bind)
CC(C)CC1C(=O)N(Cc2cn(Cc3ccco3)nn2)CCS(=O)(=O)N1Cc1ccc(-c2ccc(Cl)cc2)cc1 (stereo not given)	none
CC(C)CNC(=O)C1c2ccccc2CC(=O)N1Cc1ccccc1 (stereo not given)	none
CCC(=O)Nc1nc(C)c(-c2csc(Nc3ccccc3OC)n2)s1	none
Cc1ccc(C)c(CN2C(=O)NC3(CCN(C(=O)c4ccc(C)c(F)c4)CC3)C2=O)c1	none
CC(=O)Nc1ccc(N/C=C(\C#N)c2nc(-c3ccc(Cl)c(Cl)c3)cs2)cc1	none
CCC(=O)N(CC)CC1CC(c2ccc(Cl)c(Cl)c2)=NO1 (stereo not given)	none
CS(=O)(=O)N1N=C(c2c(-c3ccccc3)c3cc(Cl)ccc3[nH]c2=O)CC1c1ccccc1 (stereo not given)	mHTT CaM bind 67.0
Nc1c(C(=O)O)sc2nc3c(cc12)CCCC3	none (no result: Pf apPOL inh)
CCc1c(C)nc2[nH]nc(-c3ccccc3)n2c1=O	none
CC(C)N1C(=O)C(C)(C(=O)NCc2ccccc2)Oc2cccnc21 (stereo not given)	none
Cc1cccnc1Nc1nc(-c2ccc(O)cc2O)cs1	mHTT CaM bind 100
CN(CC(=O)Nc1ccc(F)c(Cl)c1)S(=O)(=O)c1ccc2[nH]c3c(c2c1)CCCC3	mHTT CaM bind 66
CCn1cc(CN2CCC(C(=O)NC(C)(C)C)CC2)c2cc(OC)ccc21	none
COc1ccc(-c2nc3cccnc3n2C2CCN(C(=O)C3CCCC3)C2)cc1 (stereo not given)	none
O=C(c1ccc(C(F)(F)F)cc1)N1CCC(n2c(-c3ccco3)nc3cccnc32)C1 (stereo not given)	mHTT CaM bind 91
COc1ccccc1C1N(c2cc(Cl)ccc2OC)C(=O)C2CCCN21 (stereo not given)	none
O=C(c1cccs1)N1CCCC(c2ccnc(Nc3cccc(F)c3)n2)C1 (stereo not given)	mHTT CaM bind 93
Cc1cc2c(=O)n(C(C)C(=O)N3CCN(c4cccc(Cl)c4)CC3)ccc2o1 (stereo not given)	mHTT CaM bind 97
Cc1cccc2c(C3CCN(C(=O)c4ccccc4OC(F)(F)F)CC3)c[nH]c12	mHTT CaM bind 100
COc1ccc(CCN2CC(C(=O)NCC(C)C)CC2=O)cc1OC (stereo not given)	none
Cc1ccc(C(=O)N=c2sc(C)cn2CC(=O)N(C)C)cc1	none
Clc1nc(NCc2ccco2)nc(NC2CCCCC2)n1	none (no result: Pf apPOL inh)
COc1ccc(NC(=O)CSc2nc3ccccc3o2)c([N+](=O)[O-])c1	none
Cc1cc(S(=O)(=O)N2CCC(c3nc4cccnc4n3C)C2)ccc1F (stereo not given)	none
Cc1nc(C(=O)Nc2cccc(C(F)(F)F)c2)c(C)o1	none
O=C(C1CC1)N1CCCC1c1nc2cc(-c3ccc(F)cc3F)ccc2o1 (stereo not given)	none
COc1ccccc1NC(=O)c1c(NC(=O)c2ccccc2Cl)sc2c1CCCC2	none
COc1ccccc1C(=O)Nc1cc(Cl)c(Cl)cc1Cl	none
Cc1cccc(-n2nc3c(c2NC(=O)c2ccc(Br)o2)CSC3)c1	mHTT CaM bind 64
COc1ccc(CNC(=O)C2(C)CCCN(S(=O)(=O)c3c(C)cc(C)cc3C)C2)cc1 (stereo not given)	none
CCCn1cc(S(=O)(=O)Nc2ccc(Cl)cc2F)c2cccnc21	none
Cc1cc2n(n1)CCCN2C(=O)CCC(=O)N1CCN(c2cc(Cl)ccc2C)CC1	mHTT CaM bind 87.2
Cc1ccc(NC(=O)C(=O)NCC2CCN(C(=O)COc3ccccc3)CC2)cc1C	none
CC(C)n1cc2cc(C(=O)N(C)C)sc2c1	none
CCCOc1ccc(C2C(=O)N(C3CCCCC3)CC(=O)N2Cc2ccc(F)cc2)cc1OC (stereo not given)	none
CCCCc1c(C)nc(NN=C2CCCC2)[nH]c1=O	none (no result: Pf apPOL inh)
N#CC1=C(S)NC(O)(c2ccccc2)C([n+]2ccc3ccccc3c2)C1c1cccc(F)c1 (stereo not given)	mHTT CaM bind 69
COC(=O)C1=CN(C2CCCCC2)c2ccccc2S1(=O)=O	none
COc1cccc(CNCc2ccccc2[N+](=O)[O-])c1OC	none
Cc1ccc(/C=C2\Sc3ccccc3C2=O)cc1[N+](=O)[O-]	none
Cc1ccc([N+](=O)[O-])cc1NC(=O)c1ccco1	none
COc1ccc(C2C3=C(CCCC3=O)Nc3ncnn32)c(OC)c1OC (stereo not given)	none
O=C(O)/C(=C\c1ccco1)NC(=O)c1ccc(Cl)cc1Cl	none
O=C(Cc1cccs1)Nc1cccc(C(=O)c2ccccc2)c1	none
Oc1ccccc1-c1cc(-c2ccc(Br)cc2)n[nH]1	none
N#CC1=C(N)N(c2ncn[nH]2)C2=C(C(=O)CCC2)C1c1cccnc1 (stereo not given)	none
Oc1ccc(C2=Nn3c(nnc3-c3cccc(Cl)c3Cl)SC2)cc1O	none
CCCNC(=O)c1sc2c(Cl)c(OC)ccc2c1Cl	mHTT CaM bind 100
O=C(Nc1ccc(Br)cc1F)c1sc2ccccc2c1Cl	none
O=C(Nc1ccccc1)n1cc(Br)cn1	none
CCCC(=O)NC(c1ccco1)c1cc(Cl)c2cccnc2c1O (stereo not given)	none
Cc1cccc(N2CCN(C(=O)c3ccc(N4CCNC(c5ccccc5)C4)nc3)CC2)c1 (stereo not given)	mHTT CaM bind 65
COc1ccc(-c2[nH]nc3c2C2(C(=O)N(CC(=O)O)c4ccccc42)C(C#N)=C(N)O3)cc1 (stereo not given)	Pf apPOL inh 72
CCC(C)Nc1nc(C)nc2c1c(C)nn2-c1ccc(C)cc1 (stereo not given)	none
CCOc1ccccc1C(=O)N1CCN(c2nc(CN3CCC(C)CC3)cs2)CC1	none
Cc1ccc(-c2nc3ncccn3c2Nc2c(C)cccc2C)o1	none
Cc1cccc(C2=NC3(CCN(CC(=O)Nc4ccc(F)cc4)CC3)NC2=O)c1	mHTT CaM bind 68.7
